Some test systems named below: HCT-15 colon; HT29 colon; SNB-75 CNS; SNB-19 CNS; U251 CNS; PC-3 prostate; SK-MEL-5 melanoma; UACC-62 melanoma; LOX IMVI melanoma; SK-MEL-28 melanoma.
What all share (assay): NCI-60 one-dose screen, 48 h (100 = growth as untreated, 0 = no growth, -100 = all killed)
Holding throughout (settings): 10 µM unless noted

About 83,000 compounds went through this panel and 20% of them were active in at least one assay; those are over-represented in the sample as a whole.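 Each cell line was grown in a 96-well plate and treated with one concentration of compound for 48 hours. Values below 10 were considered active.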 Values without a mark were called inactive. Activity calls are given as the source filed them.

Take `NS(=O)(=O)c1ccc(CCn2c(SCC(=O)N/N=C/c3cccnc3)nc3ccccc3c2=O)cc1`: the growth in the test on HCT-15 colon is 83%; in the test on HT29 colon, 109%; with SNB-75 CNS, 90.8%; in the test with SNB-19 CNS, 100%; in the test on U251 CNS, 87.7%; in the test on PC-3 prostate, 83.8%. The growth is 79.5% in the test with SK-MEL-5 melanoma, 84.5% with UACC-62 melanoma, 85% with LOX IMVI melanoma and 101% in the test on SK-MEL-28 melanoma.

On to `CCOc1cc(/C=N\NC(=O)C[N+](C)(C)C)ccc1O`, for which the growth with HCT-15 colon was 103%; in the test with HT29 colon it was 105%; with SNB-75 CNS, 106%; in the test on SNB-19 CNS, 117%; in the test on U251 CNS, 105%; in the test on PC-3 prostate it was 99.6%. Also, the figures for the growth with SK-MEL-5 melanoma, with UACC-62 melanoma and in the test on SK-MEL-28 melanoma were 105%, 111% and 117%, respectively.

Regarding `CC(C)(C)c1ccc(C(=O)Nc2sc3cc(O)ccc3c2C(N)=O)cc1`, the growth in the test with HCT-15 colon is 43.9%; with HT29 colon, 23.8%; in the test with SNB-75 CNS it was 95.9%; in the test with SNB-19 CNS, 94.1%; with U251 CNS, 77.5%; with PC-3 prostate it was 79.2%. Also, the growth with SK-MEL-5 melanoma was 96.6%; in the test on UACC-62 melanoma, 104%; with SK-MEL-28 melanoma, 87.5%.

`CC1CCCN(CCCCOc2ccc(-c3ccc(C#N)cc3)cc2)C1` (stereo not drawn): the growth in the test on HCT-15 colon is 56.4%; in the test on HT29 colon, 14.6%; in the test on SNB-75 CNS, 90.3%; in the test on SNB-19 CNS, 95.3%; in the test with U251 CNS, 71.7%; with PC-3 prostate, 75.4%. The growth with SK-MEL-5 melanoma was 46.2%; in the test on UACC-62 melanoma, 89.8%; in the test on LOX IMVI melanoma it was 83.9%; with SK-MEL-28 melanoma, 100%.

Consider `C=CC(=O)N1CN(C(=O)C=C)CN(C(=O)C=C)C1`, for which the growth in the test with HCT-15 colon is 3.65% (active); in the test on HT29 colon it was 26.2%; in the test on SNB-75 CNS, 60%; in the test with SNB-19 CNS, 107%; in the test with U251 CNS, 88.9%; in the test on PC-3 prostate, 90.8%. Moreover, the growth is 71.5% in the test with SK-MEL-5 melanoma, 74.3% with UACC-62 melanoma, 71.4% with LOX IMVI melanoma and 72.7% with SK-MEL-28 melanoma.

For the compound `COc1cnc2c(c1)C(=O)c1c-2n(CCCN2CCN(C)CC2)c(=O)c2cc(Cl)ccc12`, the growth in the test with HCT-15 colon is 41.8%; in the test on HT29 colon, -60.6% (active); in the test on SNB-75 CNS, 38.7%; in the test with SNB-19 CNS it was 46.3%; in the test with U251 CNS, 45.4%; in the test with PC-3 prostate, 40.5%. The growth in the test with SK-MEL-5 melanoma is 65.4%; with UACC-62 melanoma, -49% (active); in the test on LOX IMVI melanoma it was 38.2%; in the test on SK-MEL-28 melanoma, -53.8% (active).

As to `COc1ccc(CC2c3cc(OC)c(OC)cc3CC[N+]2(C)CCC(=O)OCCCCCOC(=O)CC[N+]2(C)CCc3cc(OC)c(OC)cc3C2Cc2ccc(OC)c(OC)c2)cc1OC` (stereo not drawn), the growth is 102% in the test on HCT-15 colon; 96% with HT29 colon; 63.4% in the test with SNB-75 CNS; 104% with SNB-19 CNS; 93.4% with U251 CNS; 90.3% with PC-3 prostate. For the same compound, the growth is 87.4% in the test on SK-MEL-5 melanoma, 93.3% in the test with UACC-62 melanoma and 99.8% in the test on SK-MEL-28 melanoma.

For `O=C(C(=O)N1CCCC1)c1cn(CCCn2cc(C(=O)C(=O)N3CCCC3)c3cc(Br)ccc32)c2ccc(Br)cc12`, the growth is 84.6% with HCT-15 colon; 79.3% in the test with HT29 colon; 46.3% with SNB-75 CNS; 85.5% with SNB-19 CNS; 36.6% with U251 CNS; 66.5% with PC-3 prostate. Further, the growth in the test with SK-MEL-5 melanoma is 90.8%; in the test with UACC-62 melanoma, 85.1%; in the test on LOX IMVI melanoma, 57.9%; in the test with SK-MEL-28 melanoma, 79.8%.

Consider `CC(C)(C)OC(=O)N1CCCN(CCNc2nccc(-c3c(-c4cccc(O)c4)nc4sccn34)n2)S1(=O)=O`, for which the growth in the test with HCT-15 colon is 99.9%; in the test on HT29 colon, 56.7%; with SNB-75 CNS, 84%; with SNB-19 CNS, 126%; in the test on U251 CNS it was 117%; in the test on PC-3 prostate it was 85%. Moreover, the growth with SK-MEL-5 melanoma was 86.9%; in the test with UACC-62 melanoma it was 12.1%; in the test on LOX IMVI melanoma, 32.3%; in the test on SK-MEL-28 melanoma it was 45.4%.

`CC(C)(c1ccccc1)c1cc(O)c(C(C)(C)c2ccccc2)cc1O`: the growth in the test with HCT-15 colon is 21.3%; with HT29 colon, 15.8%; with SNB-75 CNS, 43.5%; in the test with SNB-19 CNS, 37.8%; with U251 CNS it was 36.5%; in the test on PC-3 prostate, 16.9%. For the same compound, the growth was 11.3% with SK-MEL-5 melanoma, 20.6% with UACC-62 melanoma, 32.7% in the test on LOX IMVI melanoma and 53.2% in the test with SK-MEL-28 melanoma.

As to `COC(=O)c1ccc2c(c1)nc(-c1ccc(Cl)cc1)n2-c1cc(C(C)(C)C)[nH]n1`, the growth is 69.5% in the test on HCT-15 colon; 23% with HT29 colon; 47.3% in the test with SNB-75 CNS; 78.3% in the test on SNB-19 CNS; 38.2% in the test with U251 CNS; 39% with PC-3 prostate. The growth with SK-MEL-5 melanoma is 25.9%; with UACC-62 melanoma, 45.7%; in the test on SK-MEL-28 melanoma it was 58%.

Consider `CC(C)(C)c1nn(-c2ccccc2)c2c1C(=O)CSC(c1ccc3c(c1)OCO3)N2` (stereo not drawn), for which the growth in the test with HCT-15 colon was 89.9%; in the test on HT29 colon, 100%; in the test on SNB-75 CNS it was 98.4%; in the test with SNB-19 CNS, 101%; in the test with U251 CNS it was 107%; in the test on PC-3 prostate it was 84.4%. Moreover, the growth in the test on SK-MEL-5 melanoma was 110%; in the test with UACC-62 melanoma, 85.3%; in the test with SK-MEL-28 melanoma, 109%.

On to `Cc1csc(N/N=C/c2ccncc2)n1`, for which the growth in the test with HCT-15 colon is 103%; in the test on HT29 colon it was 87.4%; in the test with SNB-75 CNS it was 105%; in the test on SNB-19 CNS it was 100%; with U251 CNS, 83.5%; with PC-3 prostate, 111%. Also, the growth with SK-MEL-5 melanoma is 100%; with UACC-62 melanoma it was 93.2%; in the test with SK-MEL-28 melanoma it was 110%.

With `COc1ncnc2[nH]cc(CN3CCN(c4ccc(F)cc4)CC3)c12`, the growth in the test on HCT-15 colon was 104%; in the test with HT29 colon, 91.2%; with SNB-75 CNS, 100%; in the test on SNB-19 CNS it was 102%; in the test with PC-3 prostate, 100%; in the test with SK-MEL-5 melanoma it was 103%. Besides, the growth is 106% in the test with UACC-62 melanoma, 106% in the test on LOX IMVI melanoma and 114% in the test with SK-MEL-28 melanoma.

Source of the values: PubChem BioAssay (NCI).
